# Data from PMC7862700, “An all-to-all approach to the identification of sequence-specific readers for epigenetic DNA modifications on cytosine”.
# Key:
# Experiment in all cases: DAPPL (digital affinity profiling via proximity ligation, sequencing); 10 mM Tris-HCl pH 7.5, 50 mM NaCl, 1 mM DTT, 4% glycerol, room temperature, 30 min; GST-TFs on glutathione beads, 16-mer random dsDNA library, 0.1% formaldehyde crosslink after washing; high values mean tight binding
# FLI1 = molecular target: T1, FLI1 (Homo sapiens, UniProt Q01543 1-452); settings: protein: recombinant; tags: N-terminal GST; dsDNA, one strand shown
# T1 sequence: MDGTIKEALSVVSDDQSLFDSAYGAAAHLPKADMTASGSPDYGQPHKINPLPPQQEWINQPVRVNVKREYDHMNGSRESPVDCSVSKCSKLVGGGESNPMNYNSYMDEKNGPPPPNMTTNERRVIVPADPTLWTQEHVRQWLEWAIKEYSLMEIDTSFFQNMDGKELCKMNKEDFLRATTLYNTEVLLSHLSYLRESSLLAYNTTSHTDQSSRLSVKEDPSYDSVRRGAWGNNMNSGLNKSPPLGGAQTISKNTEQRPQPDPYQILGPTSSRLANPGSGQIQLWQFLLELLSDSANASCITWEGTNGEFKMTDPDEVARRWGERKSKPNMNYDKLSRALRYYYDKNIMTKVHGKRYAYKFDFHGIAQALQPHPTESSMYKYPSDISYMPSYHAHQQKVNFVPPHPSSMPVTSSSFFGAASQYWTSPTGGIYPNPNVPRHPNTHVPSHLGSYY
# How it was run: (§1)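 A tag-only sample was pooled with DNA-barcoded human transcription factors that had been expressed in yeast as GST fusions and captured on glutathione beads. The pools were incubated for 30 min at room temperature with 200 nmole of a random double-stranded 16-mer DNA library in Tris/NaCl/DTT/glycerol buffer, then washed, crosslinked with 0.1% formaldehyde, proximity-ligated (BsaI/T4 ligase, 1 h, 37 °C), PCR-amplified and sequenced on an Illumina NextSeq500. Binding signal is each hexamer's read frequency for a factor divided by its frequency for the tag-only sample.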
# ELK1 = molecular target: T2, ELK1 (Homo sapiens, UniProt P19419 1-428); settings: protein: recombinant; tags: N-terminal GST; dsDNA, one strand shown
# T2 sequence: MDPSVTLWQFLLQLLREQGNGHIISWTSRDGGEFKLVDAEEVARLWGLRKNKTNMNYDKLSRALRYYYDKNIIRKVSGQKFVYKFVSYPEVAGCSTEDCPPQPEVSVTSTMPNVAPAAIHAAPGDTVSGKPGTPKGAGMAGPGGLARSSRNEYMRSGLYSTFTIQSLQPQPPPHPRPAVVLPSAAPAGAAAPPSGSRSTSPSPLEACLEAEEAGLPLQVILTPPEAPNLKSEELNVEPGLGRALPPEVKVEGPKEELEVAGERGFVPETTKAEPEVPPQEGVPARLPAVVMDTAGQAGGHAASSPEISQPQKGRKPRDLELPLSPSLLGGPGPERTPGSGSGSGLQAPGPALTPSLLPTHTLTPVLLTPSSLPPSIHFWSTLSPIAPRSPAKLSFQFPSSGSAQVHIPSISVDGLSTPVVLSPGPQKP
# How it was run: as §1
# GABPA = molecular target: T3, GABPA (Homo sapiens, UniProt Q06546 1-454); settings: protein: recombinant; tags: N-terminal GST; dsDNA, one strand shown
# T3 sequence: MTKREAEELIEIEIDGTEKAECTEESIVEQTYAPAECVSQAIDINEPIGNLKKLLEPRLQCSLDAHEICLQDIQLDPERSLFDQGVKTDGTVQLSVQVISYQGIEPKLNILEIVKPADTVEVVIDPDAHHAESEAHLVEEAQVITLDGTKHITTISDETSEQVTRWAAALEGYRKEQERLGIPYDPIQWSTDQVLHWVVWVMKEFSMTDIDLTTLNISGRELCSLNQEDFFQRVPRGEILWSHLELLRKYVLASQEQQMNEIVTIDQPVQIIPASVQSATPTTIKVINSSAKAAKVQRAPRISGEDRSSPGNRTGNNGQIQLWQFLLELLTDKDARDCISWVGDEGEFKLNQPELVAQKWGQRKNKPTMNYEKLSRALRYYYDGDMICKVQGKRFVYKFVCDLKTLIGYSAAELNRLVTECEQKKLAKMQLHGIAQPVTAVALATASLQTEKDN
# How it was run: as §1
# ERG = molecular target: T4, ERG (Homo sapiens, UniProt P11308 1-479); settings: protein: recombinant; tags: N-terminal GST; dsDNA, one strand shown
# T4 sequence: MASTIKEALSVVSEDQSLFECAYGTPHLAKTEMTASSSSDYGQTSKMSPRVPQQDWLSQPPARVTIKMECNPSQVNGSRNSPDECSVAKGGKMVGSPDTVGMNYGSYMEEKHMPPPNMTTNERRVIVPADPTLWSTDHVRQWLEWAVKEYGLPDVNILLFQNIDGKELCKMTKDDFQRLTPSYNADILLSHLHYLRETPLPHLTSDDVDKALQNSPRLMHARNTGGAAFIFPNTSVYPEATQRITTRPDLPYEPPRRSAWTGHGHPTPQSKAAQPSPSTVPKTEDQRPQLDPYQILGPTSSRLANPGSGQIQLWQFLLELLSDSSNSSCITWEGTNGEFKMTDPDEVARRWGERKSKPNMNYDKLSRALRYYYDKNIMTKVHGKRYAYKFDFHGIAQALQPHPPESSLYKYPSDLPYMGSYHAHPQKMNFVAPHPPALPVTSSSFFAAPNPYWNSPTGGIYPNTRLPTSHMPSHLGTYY
# How it was run: as §1
# ELF1 = ELF1 (Homo sapiens, UniProt P32519 1-619); settings: protein: recombinant; tags: N-terminal GST; dsDNA, one strand shown
# ELF1, sequence (P32519 whole entry): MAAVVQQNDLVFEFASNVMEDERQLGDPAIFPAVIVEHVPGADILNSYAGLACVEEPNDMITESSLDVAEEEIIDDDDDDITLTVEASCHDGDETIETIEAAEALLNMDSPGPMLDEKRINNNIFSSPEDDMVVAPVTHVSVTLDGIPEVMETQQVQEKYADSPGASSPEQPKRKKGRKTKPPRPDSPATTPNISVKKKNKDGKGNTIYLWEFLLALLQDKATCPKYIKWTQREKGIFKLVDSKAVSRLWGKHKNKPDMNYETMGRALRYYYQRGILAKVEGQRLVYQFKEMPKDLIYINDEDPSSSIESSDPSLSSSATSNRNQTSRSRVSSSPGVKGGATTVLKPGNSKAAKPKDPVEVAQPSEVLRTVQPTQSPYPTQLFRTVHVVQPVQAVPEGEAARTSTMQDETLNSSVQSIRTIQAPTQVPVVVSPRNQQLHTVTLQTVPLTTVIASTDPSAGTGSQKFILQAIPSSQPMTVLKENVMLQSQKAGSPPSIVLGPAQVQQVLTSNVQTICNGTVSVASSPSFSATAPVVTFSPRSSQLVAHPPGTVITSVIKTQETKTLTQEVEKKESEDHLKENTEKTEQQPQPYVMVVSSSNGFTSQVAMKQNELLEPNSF
# How it was run: as §1
# EHF = molecular target: T5, EHF (Homo sapiens, UniProt Q9NZC4 1-300); settings: protein: recombinant; tags: N-terminal GST; dsDNA, one strand shown
# T5 sequence: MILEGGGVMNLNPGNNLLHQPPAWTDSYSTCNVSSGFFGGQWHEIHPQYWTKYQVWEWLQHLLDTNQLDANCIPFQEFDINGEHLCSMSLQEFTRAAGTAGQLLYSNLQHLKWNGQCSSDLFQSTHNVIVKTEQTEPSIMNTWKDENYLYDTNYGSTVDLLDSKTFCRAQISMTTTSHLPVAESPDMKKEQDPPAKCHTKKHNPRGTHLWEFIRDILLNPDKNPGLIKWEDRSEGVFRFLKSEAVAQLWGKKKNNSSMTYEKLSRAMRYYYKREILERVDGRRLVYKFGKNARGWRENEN
# How it was run: as §1
# SPI1 = SPI1 (Homo sapiens, UniProt P17947 1-270); settings: protein: recombinant; tags: N-terminal GST; dsDNA, one strand shown
# How it was run: as §1
# SPIB = SPIB (Homo sapiens, UniProt Q01892 1-262); settings: protein: recombinant; tags: N-terminal GST; dsDNA, one strand shown
# SPIB, sequence (Q01892 whole entry): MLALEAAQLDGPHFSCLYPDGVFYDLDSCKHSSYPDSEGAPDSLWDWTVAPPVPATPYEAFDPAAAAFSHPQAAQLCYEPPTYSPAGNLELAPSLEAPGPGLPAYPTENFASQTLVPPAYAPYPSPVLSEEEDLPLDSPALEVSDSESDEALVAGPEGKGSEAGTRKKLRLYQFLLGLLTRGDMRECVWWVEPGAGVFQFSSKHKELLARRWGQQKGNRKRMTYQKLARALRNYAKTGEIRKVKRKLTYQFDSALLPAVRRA
# How it was run: as §1
# ELK3 = molecular target: T6, ELK3 (Homo sapiens, UniProt P41970 1-407); settings: protein: recombinant; tags: N-terminal GST; dsDNA, one strand shown
# T6 sequence: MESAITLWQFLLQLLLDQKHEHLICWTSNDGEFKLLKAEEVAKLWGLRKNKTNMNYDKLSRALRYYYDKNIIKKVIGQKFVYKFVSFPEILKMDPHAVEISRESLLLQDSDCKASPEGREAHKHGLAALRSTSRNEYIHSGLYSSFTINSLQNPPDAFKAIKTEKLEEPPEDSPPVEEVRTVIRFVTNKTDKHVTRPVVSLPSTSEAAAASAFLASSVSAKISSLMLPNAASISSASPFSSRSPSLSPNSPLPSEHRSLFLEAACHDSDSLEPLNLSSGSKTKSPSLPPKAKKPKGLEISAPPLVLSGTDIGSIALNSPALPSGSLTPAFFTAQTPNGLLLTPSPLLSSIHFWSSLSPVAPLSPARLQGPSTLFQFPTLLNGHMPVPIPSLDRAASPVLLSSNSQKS
# How it was run: as §1
# FEV = molecular target: T7, FEV (Homo sapiens, UniProt Q99581 1-238); settings: protein: recombinant; tags: N-terminal GST; dsDNA, one strand shown
# T7 sequence: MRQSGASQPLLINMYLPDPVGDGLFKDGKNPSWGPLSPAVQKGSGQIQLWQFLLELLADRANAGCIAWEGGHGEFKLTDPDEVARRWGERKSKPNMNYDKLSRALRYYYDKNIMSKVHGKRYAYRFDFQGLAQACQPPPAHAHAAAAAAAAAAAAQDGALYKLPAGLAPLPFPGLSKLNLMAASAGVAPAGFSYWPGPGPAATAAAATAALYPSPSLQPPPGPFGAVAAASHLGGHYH
# How it was run: as §1
# ETV5 = ETV5 (Homo sapiens, UniProt P41161 1-510); settings: protein: recombinant; tags: N-terminal GST; dsDNA, one strand shown
# ETV5, sequence (P41161 whole entry): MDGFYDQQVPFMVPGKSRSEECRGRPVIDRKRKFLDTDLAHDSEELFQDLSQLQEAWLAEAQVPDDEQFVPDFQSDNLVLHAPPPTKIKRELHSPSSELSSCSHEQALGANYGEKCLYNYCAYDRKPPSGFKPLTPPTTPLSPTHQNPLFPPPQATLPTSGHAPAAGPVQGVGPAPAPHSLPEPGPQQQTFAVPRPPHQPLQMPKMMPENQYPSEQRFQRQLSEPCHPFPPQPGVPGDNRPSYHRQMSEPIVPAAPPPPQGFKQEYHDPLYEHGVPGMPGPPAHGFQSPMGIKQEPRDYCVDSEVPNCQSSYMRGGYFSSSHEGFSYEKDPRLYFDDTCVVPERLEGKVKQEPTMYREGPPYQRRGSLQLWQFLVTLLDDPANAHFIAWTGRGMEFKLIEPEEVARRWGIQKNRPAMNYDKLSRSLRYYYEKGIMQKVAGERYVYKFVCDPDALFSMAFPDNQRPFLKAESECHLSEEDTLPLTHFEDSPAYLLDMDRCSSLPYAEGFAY
# How it was run: as §1
# HSF1 = HSF1 (Homo sapiens, UniProt Q00613 1-529); settings: protein: recombinant; tags: N-terminal GST; chain copies: 3; dsDNA, one strand shown
# HSF1, sequence (Q00613 whole entry): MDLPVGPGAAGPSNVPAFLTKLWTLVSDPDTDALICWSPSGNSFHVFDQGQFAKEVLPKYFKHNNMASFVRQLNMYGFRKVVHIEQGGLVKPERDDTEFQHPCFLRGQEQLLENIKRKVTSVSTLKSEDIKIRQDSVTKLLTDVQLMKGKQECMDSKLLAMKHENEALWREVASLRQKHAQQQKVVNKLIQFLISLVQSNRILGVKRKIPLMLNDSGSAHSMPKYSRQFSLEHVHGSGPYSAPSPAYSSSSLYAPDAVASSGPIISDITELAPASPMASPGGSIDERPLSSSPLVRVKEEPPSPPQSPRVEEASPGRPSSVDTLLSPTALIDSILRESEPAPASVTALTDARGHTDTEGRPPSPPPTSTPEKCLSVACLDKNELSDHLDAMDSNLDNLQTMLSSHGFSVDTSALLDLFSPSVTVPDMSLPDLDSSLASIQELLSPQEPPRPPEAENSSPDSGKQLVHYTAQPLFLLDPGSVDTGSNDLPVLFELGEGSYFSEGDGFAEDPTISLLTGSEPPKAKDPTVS
# How it was run: as §1
# SPIC = molecular target: T8, SPIC (Homo sapiens, UniProt Q8N5J4 1-248); settings: protein: recombinant; tags: N-terminal GST; dsDNA, one strand shown
# T8 sequence: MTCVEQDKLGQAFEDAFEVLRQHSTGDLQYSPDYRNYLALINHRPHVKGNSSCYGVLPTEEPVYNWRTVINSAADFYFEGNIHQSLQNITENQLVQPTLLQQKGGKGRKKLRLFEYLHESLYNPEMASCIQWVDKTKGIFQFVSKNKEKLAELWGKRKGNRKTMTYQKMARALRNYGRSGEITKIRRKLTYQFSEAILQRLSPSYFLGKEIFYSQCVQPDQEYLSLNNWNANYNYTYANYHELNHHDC
# How it was run: as §1
# ELF4 = ELF4 (Homo sapiens, UniProt Q99607 1-663); settings: protein: recombinant; tags: N-terminal GST; dsDNA, one strand shown
# ELF4, sequence (Q99607 whole entry): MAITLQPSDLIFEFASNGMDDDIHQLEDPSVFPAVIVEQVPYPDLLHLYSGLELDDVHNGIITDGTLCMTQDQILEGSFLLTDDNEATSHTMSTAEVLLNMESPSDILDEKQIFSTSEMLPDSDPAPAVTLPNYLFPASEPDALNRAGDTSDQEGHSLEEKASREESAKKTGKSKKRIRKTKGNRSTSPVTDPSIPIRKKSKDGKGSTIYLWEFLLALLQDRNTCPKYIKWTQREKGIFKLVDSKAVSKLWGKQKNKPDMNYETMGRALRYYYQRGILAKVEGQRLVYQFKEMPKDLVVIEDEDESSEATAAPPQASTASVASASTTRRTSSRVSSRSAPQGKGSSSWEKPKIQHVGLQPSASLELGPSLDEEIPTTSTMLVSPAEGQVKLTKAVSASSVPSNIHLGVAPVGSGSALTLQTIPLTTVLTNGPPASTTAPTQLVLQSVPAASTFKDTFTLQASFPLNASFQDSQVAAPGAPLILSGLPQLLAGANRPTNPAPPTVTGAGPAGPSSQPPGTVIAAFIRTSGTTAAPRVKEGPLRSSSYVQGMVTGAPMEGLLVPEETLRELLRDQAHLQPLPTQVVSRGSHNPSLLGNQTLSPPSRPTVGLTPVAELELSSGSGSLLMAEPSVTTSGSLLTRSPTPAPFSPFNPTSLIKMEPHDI
# How it was run: as §1
# ELK4 = molecular target: T9, ELK4 (Homo sapiens, UniProt P28324-2 1-405); settings: protein: recombinant; tags: N-terminal GST; dsDNA, one strand shown
# T9 sequence: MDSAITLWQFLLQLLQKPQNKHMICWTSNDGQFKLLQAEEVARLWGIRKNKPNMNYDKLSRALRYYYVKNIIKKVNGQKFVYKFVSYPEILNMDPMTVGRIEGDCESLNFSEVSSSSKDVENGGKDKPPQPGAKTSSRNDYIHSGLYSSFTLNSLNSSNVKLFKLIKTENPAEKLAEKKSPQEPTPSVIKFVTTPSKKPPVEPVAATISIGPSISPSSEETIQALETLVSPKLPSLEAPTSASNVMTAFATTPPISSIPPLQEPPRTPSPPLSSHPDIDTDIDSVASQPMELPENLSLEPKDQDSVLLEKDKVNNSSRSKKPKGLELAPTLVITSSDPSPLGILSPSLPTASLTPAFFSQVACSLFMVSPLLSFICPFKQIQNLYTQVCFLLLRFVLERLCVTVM
# How it was run: as §1
# ETV2 = molecular target: T10, ETV2 (Homo sapiens, UniProt O00321 1-342); settings: protein: recombinant; tags: N-terminal GST; dsDNA, one strand shown
# T10 sequence: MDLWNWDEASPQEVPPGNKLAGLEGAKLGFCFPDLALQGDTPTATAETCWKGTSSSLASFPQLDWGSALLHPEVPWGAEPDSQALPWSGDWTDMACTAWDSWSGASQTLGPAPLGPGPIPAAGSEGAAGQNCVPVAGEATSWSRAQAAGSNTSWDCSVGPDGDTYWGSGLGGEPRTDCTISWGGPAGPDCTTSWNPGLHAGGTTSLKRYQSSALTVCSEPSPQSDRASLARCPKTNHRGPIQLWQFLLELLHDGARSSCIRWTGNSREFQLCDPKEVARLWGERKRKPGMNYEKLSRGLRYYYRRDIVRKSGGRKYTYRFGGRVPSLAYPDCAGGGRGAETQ
# How it was run: as §1
# ELF3 = molecular target: T11, ELF3 (Homo sapiens, UniProt P78545 1-371); settings: protein: recombinant; tags: N-terminal GST; dsDNA, one strand shown
# T11 sequence: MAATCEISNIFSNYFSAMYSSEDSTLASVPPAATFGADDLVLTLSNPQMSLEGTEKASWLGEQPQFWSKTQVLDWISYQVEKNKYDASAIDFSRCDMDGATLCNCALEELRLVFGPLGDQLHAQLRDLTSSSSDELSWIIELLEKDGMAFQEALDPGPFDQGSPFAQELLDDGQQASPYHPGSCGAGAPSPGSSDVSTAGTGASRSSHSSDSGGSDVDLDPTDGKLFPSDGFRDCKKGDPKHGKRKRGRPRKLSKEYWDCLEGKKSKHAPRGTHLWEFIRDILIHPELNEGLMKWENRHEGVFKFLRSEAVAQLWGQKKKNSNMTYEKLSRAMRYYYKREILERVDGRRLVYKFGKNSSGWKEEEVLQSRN
# How it was run: as §1
# CRX = CRX (Homo sapiens, UniProt O43186 1-299); settings: protein: recombinant; tags: N-terminal GST; dsDNA, one strand shown
# CRX, sequence (O43186 whole entry): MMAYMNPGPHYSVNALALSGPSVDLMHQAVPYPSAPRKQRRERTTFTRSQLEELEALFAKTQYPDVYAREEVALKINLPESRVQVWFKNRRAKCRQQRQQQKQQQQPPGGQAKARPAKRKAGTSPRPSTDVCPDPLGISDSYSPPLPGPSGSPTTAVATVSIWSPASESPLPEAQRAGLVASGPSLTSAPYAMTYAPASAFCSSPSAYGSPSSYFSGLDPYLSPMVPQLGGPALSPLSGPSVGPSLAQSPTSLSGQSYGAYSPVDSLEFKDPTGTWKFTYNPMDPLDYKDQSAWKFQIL
# How it was run: as §1
# ETV1 = ETV1 (Homo sapiens, UniProt P50549 1-477); settings: protein: recombinant; tags: N-terminal GST; dsDNA, one strand shown
# ETV1, sequence (P50549 whole entry): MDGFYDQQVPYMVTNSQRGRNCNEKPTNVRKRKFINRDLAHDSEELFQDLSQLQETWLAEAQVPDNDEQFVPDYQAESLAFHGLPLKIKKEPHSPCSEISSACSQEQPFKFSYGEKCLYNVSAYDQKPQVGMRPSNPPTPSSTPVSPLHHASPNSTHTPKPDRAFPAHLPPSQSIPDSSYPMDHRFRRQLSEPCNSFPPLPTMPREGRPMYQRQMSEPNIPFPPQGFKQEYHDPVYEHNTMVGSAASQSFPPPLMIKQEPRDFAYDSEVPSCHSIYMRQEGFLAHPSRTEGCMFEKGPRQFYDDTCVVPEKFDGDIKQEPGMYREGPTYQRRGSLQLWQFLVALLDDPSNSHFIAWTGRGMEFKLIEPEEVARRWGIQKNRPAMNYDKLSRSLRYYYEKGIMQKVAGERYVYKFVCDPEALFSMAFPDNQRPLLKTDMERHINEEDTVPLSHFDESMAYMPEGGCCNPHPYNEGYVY
# How it was run: as §1
sequence,measurement,setting,value
GGCTTC,binding signal,FLI1,"1.68 fold enrichment (6-mer frequency, TF over GST control)"
same,binding signal,ELK1,"1.8 fold enrichment (6-mer frequency, TF over GST control)"
same,binding signal,GABPA,"1.57 fold enrichment (6-mer frequency, TF over GST control)"
same,binding signal,ERG,"1.79 fold enrichment (6-mer frequency, TF over GST control)"
same,binding signal,ELF1,"1.62 fold enrichment (6-mer frequency, TF over GST control)"
same,binding signal,EHF,"1.78 fold enrichment (6-mer frequency, TF over GST control)"
same,binding signal,SPI1,"1.65 fold enrichment (6-mer frequency, TF over GST control)"
same,binding signal,SPIB,"1.78 fold enrichment (6-mer frequency, TF over GST control)"
same,binding signal,ELK3,"1.81 fold enrichment (6-mer frequency, TF over GST control)"
same,binding signal,FEV,"1.77 fold enrichment (6-mer frequency, TF over GST control)"
same,binding signal,ETV5,"1.69 fold enrichment (6-mer frequency, TF over GST control)"
same,binding signal,HSF1,"1.45 fold enrichment (6-mer frequency, TF over GST control)"
same,binding signal,SPIC,"1.6 fold enrichment (6-mer frequency, TF over GST control)"
same,binding signal,ELF4,"1.55 fold enrichment (6-mer frequency, TF over GST control)"
same,binding signal,ELK4,"1.44 fold enrichment (6-mer frequency, TF over GST control)"
same,binding signal,ETV2,"1.76 fold enrichment (6-mer frequency, TF over GST control)"
same,binding signal,ELF3,"1.64 fold enrichment (6-mer frequency, TF over GST control)"
same,binding signal,CRX,"1.25 fold enrichment (6-mer frequency, TF over GST control)"
same,binding signal,ETV1,"1.6 fold enrichment (6-mer frequency, TF over GST control)"
